Bioassay records from PubChem.
A selection: hits, their analogues and other compounds. The true share with any hit is near 6.7%.
PINK1 modulator: changes PINK1 expression; PINK1 immunofluorescence, high-content cytometry, 24 h; hit rate 0.2% among 410,000; AID 624263; Potency, µM (highest dose often 76.6 µM), inactives show at the highest dose activation (PINK1 increase), hits mostly activators; active = well fitted activation curve with a large enough effect; inconclusive = small, poorly fitted or top-dose-only effect; cell line not stated here; also: % of control where 0% means no effect; nearly all actives have a fitted effect of over 65% in size
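PINK1 protein, normally rapidly degraded, was detected by immunofluorescence after 24 hour compound treatment of a stable cell line. Titration data (5 concentrations) came from laser-scanning cytometry, with CCCP-treated wells as controls.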
MCF10A rerep: induces DNA re-replication in MCF 10a normal breast cells | MCF 10A DNA re-replication, Hoechst nuclear intensity, 48 h | Potency, µM (top dose mostly 46.1 µM), without a hit: top-dose activity, positive = re-replication, most hits filed as activators | hit rate 2.9% among 350,000; also: % of control where 0% means no effect; nearly all actives have a fitted effect of over 50% in size
KB-V1 cytotox: kills drug-selected multidrug resistant KB-V1 cells; Potency, µM (series often up to 46.1 µM), most hits filed as cytotoxic; hit rate 3.4% among 400,000; KB-V1 MDR cells viability, CellTiter-Glo, 72 h; also: % is scaled to controls: 0 for no effect and ±100 for the full control effect; nearly all actives have a fitted effect of over 60% in size
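Cells of the MDR subline KB-V1 are plated, dosed with compound at multiple concentrations, and incubated 72 h at 37 degrees C; CellTiter-Glo is then added and luminescence read after 10 min.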
SW480 rerep: DNA re-replication induction in SW480 cells; SW480 DNA re-replication, Hoechst DNA content imaging, 48 h; Potency, µM (doses to about 46.1 µM), without a hit: at the top dose re-replication activation, hits mostly activators; hit rate 1.8% among 340,000; AID 624297; also: % of control where 0% means no effect; nearly all actives have a fitted effect of over 55% in size
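First, 250 cells per well were seeded. Next, compound or vehicle (23 nL) was pinned in, plates sat 48 hr at 37 C. Finally Hoechst was added for 40 min before fluorescence scanning.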
KB-3-1 cytotox: kills parental KB-3-1 adenocarcinoma cells | KB-3-1 viability, CellTiter-Glo ATP luminescence, 72 h | hit rate 1.4% among 400,000 | AID 1347075 | Potency, µM (doses to about 46.1 µM), actives largely listed as cytotoxic; also: % is scaled to controls: 0 for no effect and ±100 for the full control effect; nearly all actives have a fitted effect of over 60% in size
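Cytotoxicity measured as CellTiter-Glo luminescence after 72 h at 37 C. Compound titrations were pinned onto drug-naive KB-3-1 parental adenocarcinoma cells grown in DMEM with 10% FBS, and normalized data fitted to concentration-response curves.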
An asterisk follows results filed as active; i = inactive; ? = inconclusive; · = not tested or not shown; [ ] = remark or other dose. Unless noted, calls follow the shape of the dose curve; as a rule, active = well fitted curve in the direction sought with a large enough effect; inconclusive = small, poorly fitted or top-dose-only effect, or another doubt; inactive = no such curve, though single readings can be large; an effect the other way counts as inactive or inconclusive. Potency is read from the fitted curve at half-maximal effect.

SMILES	PINK1 modulator	MCF10A rerep	KB-V1 cytotox	SW480 rerep	KB-3-1 cytotox
CC1=C(C(=O)N(C)C)CC(CC(=O)NCCCN(C)C)C(=O)N1Cc1ccccc1 (configuration not stated)	0.3%	·	i	·	i
O=C(Nc1ccc2c(c1)CCC2)c1ccc(F)cc1	0.4%	2.6%	i	-1.8%	i
O=C(N/N=C\c1ccc(-c2ccc([N+](=O)[O-])cc2)o1)C1COc2ccccc2O1 (configuration not stated)	0.6%	20.6µM*	?	8.1%	i
O=[N+]([O-])c1ccc(C(O)CN=Cc2ccc(O)cc2O)cc1 (configuration not stated)	23.1%	16.4µM*	i	9.8%	i
Cc1cccc(C)c1N=Cc1c(O)n(-c2nccs2)c(=O)c2ccccc12	-1.3%	2.8%	23.1µM*	0.9%	i
COc1ccc(C(=O)NCC(c2cccnc2)N2CCN(c3ccc(F)cc3)CC2)cc1 (configuration not stated)	1.6%	·	?	·	i
CC(C)Cn1c(-c2ccccc2F)n[nH]c1=S	-3.6%	1.9%	i	-3.6%	i
CN(C)c1nc(NCc2ccccc2)nc(N/N=C/c2ccc3c(c2)OCO3)n1	-0.6%	23.1µM*	?	26.0%	i
COc1cc2c(cc1NS(=O)(=O)N1CCCCC1)oc1ccccc12	12.7%[38.3 µM]	10µM*	i	?	i
CC1CCCN(C(=O)C2CCN(C(=O)Nc3ccccc3)CC2)C1 (configuration not stated)	-1.2%	13.6%	i	-13.2%	i
COc1cc(C2CC(=O)c3cnc(N4CCN(Cc5ccccc5)CC4)nc3C2)cc(OC)c1OC (configuration not stated)	3.4%	13µM*	?	2.91µM*	5.8µM*
Nc1nc(N)c2c(OCC3CCN(Cc4ccccc4F)CC3)cccc2n1	·	·	?	·	i
CCCCNC(=O)CSc1nc2ccccc2n1S(=O)(=O)c1ccc(Br)cc1	1.0%	-41.0%	i	2.0%	i
Cc1ccc(C)c(N2CCN(C3C(=O)Nc4ccccc4-n4nnnc43)CC2)c1 (configuration not stated)	·	·	11.6µM*	·	14.6µM*
O=C(NC1CCCc2ccccc21)C1CCN(c2c3c(nc4ncnn24)CCC3)CC1 (configuration not stated)	-1.8%[38.3 µM]	-4.6%	20.6µM*	4.7%	i
O=C/C=C/c1c(-c2ccccc2)cc2oc3ccccc3cc1-2	18.1%	8.2µM*	?	?	?
O=C1CCCCC(=O)[C@H](OC(=O)c2ccccc2)C[C@H](c2ccccc2)O1	-0.4%	·	?	·	i
COc1ccc(NC(=O)[C@H](COCc2ccccc2)NC(=O)OC(C)(C)C)cc1	-1.1%	4.9%	5.17µM*	10.2%	i
O=C(Nc1ccc(F)c(F)c1)C1CCN(S(=O)(=O)c2cccs2)CC1	-0.3%	11.8%	16.4µM*	4.5%	i
OC(CNC1CCCCCC1)COc1cccc2ccccc12 (configuration not stated)	-0.7%	25.5%	20.6µM*	18.4µM*	?
Cc1cccc(-c2nc(Nc3ccc(N4CCOCC4)cc3)c3ccccc3n2)c1	5.4%	20.6µM*	?	-1.1%	i
COc1ccc(-c2csc(-c3ccc(O)cc3)n2)cc1	6.7%	14.6µM*	2.59µM*	7.31µM*	4.11µM*
O=C(Nc1ccc(C(F)(F)F)cc1)c1cc(-c2cccnc2)nc2ccc(Br)cc12	25.4%[38.3 µM]	5.17µM*	?	?	i
CCOc1ccc(/C=C/c2[nH]c(=O)[nH]c(=O)c2[N+](=O)[O-])cc1	-0.1%	?	i	-1.7%	i
Cc1ccc2c(c1)C(=O)N1[C@H]3c4cc(Br)ccc4OC[C@@H]3[C@H](c3ccccc3)[C@]1(C)C(=O)N2	3.2%	13µM*	?	22.2%	i
SMILES	PINK1 modulator	MCF10A rerep	KB-V1 cytotox	SW480 rerep	KB-3-1 cytotox
N#Cc1nc(-c2ccc(COc3ccccc3)o2)oc1NCc1cccnc1	0.9%	·	?	·	i
Cn1nc([N+](=O)[O-])nc1Sc1nnc(-c2ccccc2)o1	-1.9%	?	i	4.11µM*	?
CCN(CC)c1ccc(/C=C/c2ccc3ccccc3n2)cc1	?	·	?	·	2.31µM*
Cc1ccc(O)c(C(=O)c2cnc3c(c2)CN(CCC(C)C)C(=O)N3)c1	11.7%	18.6%	i	15.1%	i
CCOCCCNC(=O)C1CCN(S(=O)(=O)c2c(C)noc2/C=C\c2ccc(OC)cc2)CC1	?	10.9%	18.4µM*	5.0%	i
CCC(C)NC(=O)c1ccc2nc(-c3cccs3)c(-c3cccs3)nc2c1 (configuration not stated)	0.8%	·	i	·	10.3µM*
O=C(c1ccco1)N1CCN(c2nnc(-c3ccccc3)c3ccccc23)CC1	0.2%[38.3 µM]	-4.5%	16.4µM*	-1.8%	i
CN(Cc1ccc(Cl)c(Cl)c1)C(=O)C1CC(=O)N(c2ccc3c(c2)OCCO3)C1 (configuration not stated)	0.3%	·	i	·	i
Cc1cc(NC(=O)c2ccccc2Oc2ccccc2)no1	·	66.2%	i	15.5%	i
O=C(NCCN1CCOCC1)c1cnn(-c2nccc(-c3ccccc3F)n2)c1C1CC1	-0.4%	·	·	·	·
CCOC(=O)c1cc2c(=O)n3ccccc3nc2n(C(C)C)c1=NC(=O)c1ccco1	1.5%	7.31µM*	?	7.31µM*	i
CC1CC(C)CN(S(=O)(=O)c2ccc(C(=O)Nc3nnc(C4CC4)o3)cc2)C1 (configuration not stated)	1.4%	18.0%	5.17µM*	16.6%	?
COc1ccc2nc(N3CCC(O)CC3)c(C#N)cc2c1	-1.8%	0.5%	i	-1.4%	i
COc1ccc(C2Oc3ccccc3C3=C2C(c2cccs2)n2ncnc2N3)cc1 (configuration not stated)	6.1%	?	5.8µM*	?	5.8µM*
Cc1ccccc1S(=O)(=O)NC(=O)C1(C)CCN1C(=O)c1cccc(F)c1 (configuration not stated)	-0.4%	·	i	·	i
CN(C)N(C(=O)c1cc(-c2cccs2)nn1-c1ccccc1)C1CCS(=O)(=O)C1 (configuration not stated)	-1.8%	22.0%	i	-9.1%	i
Cc1ccccc1CN1CCN(Cc2ccccc2C(F)(F)F)CC1	10µM*	?	i	5.1%	i
Cc1ccc(C(=O)N/N=C\C2CC=CCC2)cc1[N+](=O)[O-] (configuration not stated)	0.1%	-14.5%	?	1.6%	i
Cc1ccc(Cl)cc1NC(=O)C[n+]1ccc(Cc2ccc([N+](=O)[O-])cc2)cc1	?	?	?	3.2%	10.3µM*
COCCNC(=O)c1cc2c(c(-c3cccc(C#Cc4ccc(OC)c(OC)c4)c3)n1)[C@H](CCO)N(S(=O)C(C)(C)C)C2 (some centres not stated)	4.0%	·	i	·	i
N#CCCn1cc(/C=N/O)c(-c2ccc(Cl)cc2)n1	2.4%[38.3 µM]	9.9%	i	1.6%	i
